According to PubChem BioAssay (NCATS):
Inconclusive results are not listed. The source made the active and inactive calls. Calls come from the whole dose curve; as a rule, active = well fitted inhibition curve with a large enough effect; inconclusive = small, poorly fitted or top-dose-only effect; inactive = flat fitted curve, though single readings scatter. Where a SMILES comes first, the peptide text is derived from it. [ ]: non-standard residue; d: D form. Ala(indol-2-yl) = N[C@@H](Cc1cc2ccccc2[nH]1)C(=O)O; Aib = CC(C)(N)C(=O)O

Tested on: HaCat
Experiment: Cytotoxic Profiling of Annotated Libraries Using Quantitative High-Throughput Screening (AID 1296008); note: nearly all actives have a fitted effect of over 60% in size
Conditions: Five cell lines viability, CellTiter-Glo ATP luminescence, 48-72 h; max response: hits give low values
How it was run: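 Cytotoxicity was measured as CellTiter-Glo ATP luminescence, read after 10 min at room temperature. Compound treatment of the cells lasted 48 or 72 hr at 37 degrees Celsius in a qHTS format.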
% is set by controls: 0 for no effect and ±100 for the full control effect; potency is the fitted concentration of half-maximal effect.

Structure (SMILES)	Potency	max response
COC1CC(O[C@H]2CC[C@@]3(C)C(CCC4C3CC[C@]3(C)[C@@H](C5=CC(=O)OC5)CC[C@]43O)C2)OC(C)C1O (stereo partly drawn)	178 nM (active)	
CC(C)(C)[C@]1(O)C[C@@H]2OC(=O)C[C@@]23C(=O)O[C@@H]2OC(=O)[C@@H](O)[C@]213		-5.58% (inactive)
C[C@H]1C/C=C/[C@H]2[C@@H]3O[C@]3(C)[C@@H](C)[C@H]3[C@H](Cc4ccccc4)NC(=O)[C@]32OC(=O)O/C=C/[C@@](C)(O)C1=O	796 nM (active)	
CNC(=O)c1cc(C#N)cc(C)c1NC(=O)c1cc(Br)nn1-c1ncccc1Cl		-17.6% (inactive)
OCc1nnc2n1-c1ccc(Cl)cc1C(c1ccccc1Cl)=NC2		-38% (inactive)
CN[C@@H]1C[C@H]2O[C@@](C)([C@@H]1OC)n1c3ccccc3c3c4c(c5c6ccccc6n2c5c31)C(=O)NC4	184 nM (active)	
COC1CC(O[C@H]2CC[C@]3(C=O)C4CC[C@]5(C)[C@@H](C6=CC(=O)OC6)CC[C@]5(O)[C@@H]4CC[C@@H]3C2)OC(C)C1O[C@@H]1O[C@H](CO)[C@@H](O[C@@H]2O[C@H](CO)[C@@H](O)[C@H](O)[C@H]2O)[C@H](O)[C@H]1O (stereo partly drawn)	873 nM (active)	
CC[C@@H]1C[C@H]2CC[C@H](O2)[C@H](C)C(=O)O[C@@H](C)C[C@@H]2CC[C@@H](O2)[C@@H](C)C(=O)O[C@H](CC)C[C@H]2CC[C@H](O2)[C@H](C)C(=O)O[C@@H](C)C[C@@H]2CC[C@@H](O2)[C@@H](C)C(=O)O1	1530 nM (active)	
CO[C@@H]1C[C@H](O[C@H]2CC[C@@]3(C)C(CCC4C3CC[C@]3(C)[C@@H](C5=CC(=O)OC5)[C@@H](OC(C)=O)CC43O)C2)O[C@H](C)[C@@H]1O[C@H]1O[C@H](CO[C@@H]2O[C@H](CO)[C@@H](O)[C@H](O)[C@H]2O)[C@@H](O)[C@H](O)[C@H]1O (stereo partly drawn)	1550 nM (active)	
CC(=O)O[C@@H]1[C@@H](O)[C@H]2O[C@@H]3C=C(C)[C@@H](O)C[C@]3(CO)[C@]1(C)[C@]21CO1	3600 nM (active)	
CO[C@H]1C[C@H](O[C@H]2CC[C@@]3(C)C(=CCC4C3CC[C@]3(C)[C@@H](C5=CC(=O)OC5)CC[C@]43O)C2)O[C@@H](C)[C@@H]1O[C@@H]1O[C@H](CO[C@@H]2O[C@H](CO)[C@@H](O)[C@H](O)[C@H]2O)[C@@H](O)[C@H](O)[C@H]1O (stereo partly drawn)		-7.84% (inactive)
C=C1[C@@H](C)[C@H]2[C@H](Cc3ccccc3)NC(=O)[C@]23[C@H](OC(C)=O)/C=C/[C@](C)(O)C(=O)[C@@H](C)C/C=C/[C@H]3[C@@H]1O	23100 nM (active)	
c1cncc(OC[C@@H]2CCN2)c1		0.624% (inactive)
CC(=O)OC[C@]12C[C@H](OC(=O)CC(C)C)C(C)=C[C@H]1O[C@@H]1[C@H](O)C[C@@]2(C)[C@]12CO2	6320 nM (active)	
CNc1ccc2oc(C[C@H]3O[C@@]4(CC[C@H]3C)O[C@H](C(C)C(=O)c3ccc[nH]3)[C@H](C)C[C@H]4C)nc2c1C(=O)O (stereo partly drawn)	7310 nM (active)	
C[N@@+]1(CC2CC2)CC[C@]23c4c5ccc(O)c4O[C@H]2C(=O)CC[C@@]3(O)[C@H]1C5		-19.5% (inactive)
COc1ccc2c3c([nH]c2c1)C(C=C(C)C)N1C(=O)C2CCCN2C(=O)C1C3 (stereo not drawn)		-17.6% (inactive)
CC(=O)OC[C@]12C[C@H](OC(=O)CC(C)C)C(C)=C[C@H]1O[C@@H]1[C@H](O)[C@@H](O)[C@@]2(C)[C@]12CO2	252 nM (active)	
CC(C)(NC(=O)[C@@H](N)Cc1ccc(O)cc1)C(=O)N[C@@H](Cc1cc2ccccc2[nH]1)C(=O)N[C@@H](Cc1ccccc1)C(=O)O (H-Y[Aib][Ala(indol-2-yl)]F-OH)		-4.8% (inactive)
C[C@]12CC[C@H](O)C[C@H]1CC[C@@H]1[C@@H]2[C@H](O)C(=O)[C@]2(C)[C@@H](c3ccc(=O)oc3)CC[C@]12O	130 nM (active)	
CC[C@H]1C2CC3[C@@H]4N(C)c5ccccc5[C@]45C[C@@H]([C@H]2[C@H]5O)N3[C@@H]1O		4.96% (inactive)
O=C(CC1NCCC[C@H]1O)Cn1cnc2cc(Br)c(Cl)cc2c1=O (stereo partly drawn)		-11.7% (inactive)
CC(=O)OC[C@]12C[C@H](OC(=O)CC(C)C)C(C)=C[C@H]1O[C@@H]1[C@H](O)[C@@H](OC(C)=O)[C@@]2(C)[C@@]12CO2	224 nM (active)	
